From PubChem BioAssay AID493208 (National Center for Advancing Translational Sciences (NCATS), 2011)
About 340 (0.77%) of roughly 44,000 compounds were called active. Inconclusive results (about 5%) are left out. Calls follow the shape of the dose curve; as a rule, active = well fitted inhibition curve with a large enough effect; inconclusive = small, poorly fitted or top-dose-only effect; inactive = flat fitted curve, though single readings scatter. For the sample, actives were picked, then their nearest neighbours and some compounds at random.

Assay: Acumen qHTS Assay for Inhibitors of the mTORC1 Signaling Pathway in MEF (Tsc2-/-, p53-/-) Cells: Sytravon; also: nearly all actives have a fitted effect of over 50% in size;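 as to activity change, negative = inhibition: plate controls were DMSO for no effect and rapamycin for full effect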
Conditions: phospho-rpS6 immunofluorescence/PI, 24 h; series mostly up to 38.3 µM; activity change, negative = inhibition: at the top concentration
Text: NIH Molecular Libraries Probe Production Centers Network [MLPCN] NIH Chemical Genomics Center [NCGC] MLPCN Grant: NS059428-01 Assay Submitter (PI): Blenis, John; Hoffman, Greg; Harvard University NCGC Assay Overview: The mammalian target of rapamycin (mTOR) is an intracellular serine/threonine kinase Aberrant regulation of mTOR signaling plays a causative role in a number of human diseases, including cancer, benign tumors such as lymphangioleiomyomatosis (LAM) and Tuberous Sclerosis Complex (TSC), and metabolic diseases such as diabetes and obesity. This project aims to identify inhibitors of ribosomal protein S6 (rpS6) phosphorylation. The phosphorylation of rpS6 is a key event downstream of mTOR activation. The assay uses a phospho-specific antibody of phospho-rpS6 to detect inhibitors of mTOR activation. Mutations in the Tsc1 and Tsc2 genes are the underlying genetic lesions responsible for TSC, causing constitutive activation of the mTORC1 pathway and leading to profound effects on cell metabolism. Aberrant metabolism in cancer has recently received significant attention as a target to develop therapeutic agents in the treatment of cancer.1 As Tsc2-/- cells have lost the ability to respond to energy and growth factor deprivation, these cells are unable to properly down regulate cellular biosynthetic processes in response to metabolic stress, and are thus extremely sensitive to glucose deprivation-induced death.2 A central goal of this project is to explore the unique cell survival and metabolic properties of cells with Tsc1 or Tsc2 by screening for compounds that selectively target the Tsc2-/- MEFs by screening both Tsc2-/- and WT MEF cell lines. We hope to better understand these aspects of TSC physiology in order to exploit them for therapeutic benefit.
NCGC Acumen Assay Protocol Summary: For quantitative high throughput analysis of mTORC1 signaling, we developed a cell-based assay for immuno-fluorescence based detection of rpS6 phosphorylation on the Acumen Explorer that will be used a platform for the primary small molecule screen. Mouse embryonic fibroblasts (MEFs) are cultured in 1536-well plates using DMEM + 10% FBS. Twenty-four hrs after plating, test compounds (solubilized in DMSO) are delivered and incubated with the cells for 24 hrs at 37 degree Celsius. Following the incubation, media with compound is aspirated and the cells are fixed in 4% paraformaldehyde (PFA) containing PBS + 0.2% TX-100. Next, PFA is aspirated, cells are washed two times with PBS plus 0.2% TX-100 and the cells are blocked for 1 hr at room temperature (blocking buffer: LiCOR Blocking Buffer plus 0.2% TX-100). […] Cells are washed two times with PBS plus 0.2% TX-100, and stained with 10 uM propidium iodide (PI) for 20-25 minutes for cell number measurement (1:500 dilution of Hoescht staining is also added for IN Cell imaging). The plates are scanned on the Acumen Explorer laser scanning instrument (TTP Labtech) using the 488nm laser for simultaneous excitation of the Alexa-488 and PI. […] The normalized phospho-S6 staining is calculated as the ratio of the integrated Alexa 488 intensity divided by the integrated PI intensity for the single concentration rapamycin control (7.5 nM) and DMSO columns. […] Inhibition of the pathway is defined based on the normalized phospho-S6 intensity in rapamycin treated cells. Active cells are defined as those with a normalized phospho-S6 staining above this threshold, and each treatment is reported as the % positive cells in the well, where thresholds are defined by selecting wells with the highest and lowest signal and differentiating between the % non-active and % active populations. In addition to the pathway specific phospho-S6 endpoint, the number of PI stained cells from the Acumen is recorded as a measure of cell viability. The primary screen was performed with a MEF cell line in a defined genetic background, Tsc2-/-, p53-/- cell line stably transfected with an empty vector control (Tsc2-/- MEF).
Potency is read from the fitted curve at half-maximal effect.

Activity change, negative = inhibition, inactive:
COc1cccc(CNC(=O)C2CCN(S(=O)(=O)c3ccc4c(ccn4C)c3)CC2)c1 0.037%, COc1ccc(-c2nc(S(=O)(=O)c3ccccc3)c(N3CCCCC3)o2)cc1 -13.1%, CCn1c2ccccc2c2cc(NC(=O)COc3ccc(C)cc3C)ccc21 -2.08%, Cc1ccc(CSc2oc(-c3cccs3)nc2S(=O)(=O)c2ccc(C)cc2)cc1 0%, O=C(CSc1oc(-c2ccc(F)cc2)nc1S(=O)(=O)c1ccc(Br)cc1)NC1CCCCC1 4.26%, CCOc1ccc(-n2c(SCC(=O)NCc3ccccc3)nc3n[nH]c(C)c3c2=N)cc1 -12.4%, Cc1ccc(OCCSc2nc(C)c(Cc3ccccc3)c(=O)[nH]2)cc1 -0.78%, Cc1ccc(S(=O)(=O)c2nc(-c3ccco3)oc2SCC(=O)Nc2ccc(F)cc2)cc1 -0.694%, CCCCOC(=O)CSc1ncnc2sc3c(c12)CCC(C)C3 (stereo not drawn) -0.119%, COc1ccccc1NC(=O)C(=O)c1cc(C)n(-c2ccccc2F)c1C -8.68%, O=C(Cc1ccc(Cl)cc1)Nc1ccc2nn(-c3ccc(Cl)cc3)nc2c1 -7.33%, Cc1ccc(S(=O)(=O)c2cn(Cc3ccccc3)c3cc(N4CCCC4)c(F)cc3c2=O)c(C)c1 -7.49%, COc1ccc(-c2nn(CC(=O)Nc3ccccc3F)c3c2cnc2ccc(F)cc23)cc1 0%, Clc1cccc(-n2ncc3c(NCCc4ccccc4)ncnc32)c1 3.04%, CCOC(=O)c1ccc(CN(Cc2ccccc2)S(=O)(=O)c2ccc(Cl)cc2)cc1 -9.2%, Cc1cc2ccccc2n1CCNC(=O)c1ccc(F)cc1 1.95%, CCOC(=O)c1ccc(NC(=O)c2c(NCc3cccs3)sc3c2CCCC3)cc1 -12.1%, COc1ccc(NC(=O)c2ccc3nc(C(C)C)oc3c2)cc1OC -14.4%, Cc1ccc(Cn2c(C)c3cnn(CC(=O)NCc4ccccc4)c(=O)c3c2C)cc1 -12.7%, CCOc1ccc(N(Cc2ccccc2)C(=O)c2nc(SCC)ncc2Cl)cc1 -13%, O=c1cc(-c2ccccc2)n2c(SCc3ccccc3)nnc2[nH]1 0.0486%, Cc1cc(NC(=O)CC(C)C)cc(-c2nc3ncccc3o2)c1O 1.54%, COc1cccc(C(=O)NC2=NC(c3ccc(N(C)C)cc3)CC(=O)N2)c1 (stereo not drawn) 0.508%, COc1ccc(SCc2cc(=O)c3ccc(C)c(C)c3[nH]2)cc1 0.722%, CCOc1ccc(NC(=O)CN(Cc2ccccc2)S(=O)(=O)c2ccc(Cl)cc2)cc1 3.52%, CCOc1ccc(CCNC(=O)c2ccc3c(c2)sc2nc(-c4ccc(F)cc4)cn23)cc1OCC -3.54%, COc1ccccc1-c1noc(CSc2nnc(-c3ccccc3)n2-c2ccc(C)c(C)c2)n1 -10.2%, COc1cccc(C(=O)Nc2ccc3nc4n(c(=O)c3c2)CCCCC4)c1 -1.75%, Cc1nn2c(=O)cc(COC(=O)c3cccc(NC(=O)COc4ccccc4Cl)c3)nc2s1 0%, CCOC(=O)c1nc(Nc2ccc(C(=O)OC)cc2)c2ccccc2n1 -14.8%, Cc1c(NC(=O)c2cc(-c3ccc(Br)cc3)on2)c(=O)n(-c2ccccc2)n1C -28.7%, COc1ccc(-c2cc(C(F)(F)F)nc(SCC(=O)N(C)Cc3ccccc3)n2)cc1OC -5.38%, CSc1oc(-c2cccs2)nc1S(=O)(=O)c1ccc(Br)cc1 2.88%, COc1cccc(CNCc2c(C(=O)O)n(Cc3ccc(C)cc3)c3cc(C)ccc23)c1OC -0.504%, O=C1OC(C(=O)Nc2cccc(Br)c2)Cc2ccccc21 (stereo not drawn) -3.38%, Cc1ccc(N2CC(c3nnc(Cc4ccccc4Cl)o3)CC2=O)cc1 (stereo not drawn) 6.32%, CCn1c(=O)c2cc(C(=O)NCCc3ccc(Cl)cc3)sc2c2ccccc21 1.55%, CCCCSc1ncnc2c1sc1nc(N3CCOCC3)c3c(c12)CCCC3 6.37%, CCc1ccc(NC(=O)c2cc(S(=O)(=O)NC3CCCCCC3)ccc2F)cc1 -22.4%, Cn1c(=O)oc2cc(S(=O)(=O)CCC(=O)NCCc3ccc(Cl)cc3)ccc21 -10.6%, O=C1CSC2(C(=O)N(Cc3ccccc3)c3ccccc32)N1c1cccc(F)c1 (stereo not drawn) 0%, CCN(C(=O)CSc1nnc(C)n2c1cc1occc12)c1ccccc1 -2.15%

Potency, active:
CCCN1C(=O)C(O)(CC(=O)c2ccc(CC)cc2)c2cc(Br)ccc21 (stereo not drawn) 4.65 µM, O=C(CCS(=O)(=O)c1ccccc1)N(Cc1cccnc1)c1nc2c(F)cccc2s1 3.69 µM, CCNS(=O)(=O)c1cc(-c2nnc(Nc3cccc(C(F)(F)F)c3)c3ccccc23)ccc1C 18.5 µM, CN1CCN(C2(CNC(=O)COc3ccc(C(C)(C)C)cc3)CCCCC2)CC1 8.26 µM, COc1cc(Nc2nc(-c3ccc(OC)c(OC)c3)nc3ccccc23)cc(OC)c1 16.5 µM, CCN(CCCNC(=O)c1cc2c(=O)n(CC)c3ccccc3c2s1)Cc1ccccc1 18.5 µM
